Assay results taken from PubChem BioAssay AID602481 (Broad Institute, 2012).
“And” between values parts separate entries of the source, which are not always exact repeats. Equal values may be shown once. Hit rate of the full screen: of about 360,000 compounds, about 340 (0.094%) were called active. No stated cut-off is given here; in the data, active means inhibition above about 40%; inconclusive means no clear call, values can overlap the other calls; inactive means below that. The list comes from a sample in which actives are over-represented; it also holds similar structures and randomly drawn compounds. Where a structure was tested more than once in an assay, its records may differ in their call.

Each molecule was assayed on 7,8-diaminopelargonic acid synthase BioA (Mycobacterium tuberculosis) (assay: M. tuberculosis BioA enzyme inhibitors, primary screen, biochemical, plate reader, single point, HTS (AID 602481)). Conditions: purified M. tuberculosis BioA enzyme, at 9.99 µM, stronger effect = higher value.

Structure (SMILES)	inhibition
O=C(CSc1n[nH]c(-c2cccnc2)n1)Nc1ccnc2ccccc12	46% (active)
C[C@H](CO)N1C[C@H](C)[C@@H](CN(C)C(=O)Cc2cccnc2)Oc2ncc(-c3ccncc3)cc2C1=O	5.57% (inactive)
O=S(=O)(N[C@@H]1CC[C@H](CCn2cc(-c3ccccc3F)nn2)O[C@H]1CO)c1ccc(F)cc1	1.57% (inactive)
CC(C)C#Cc1cnc2c(c1)C(=O)N([C@@H](C)CO)C[C@@H](C)[C@@H](CN(C)C(=O)CN1CCOCC1)O2	-1.21% (inactive)
Cc1noc(C)c1NC(=O)Nc1ccc2c(c1)CC(=O)N([C@@H](C)CO)C[C@H](C)[C@H](CN(C)S(=O)(=O)c1c(C)noc1C)O2	1.52% (inactive)
COCCNC(=O)C[C@H]1C=C[C@@H](NS(=O)(=O)c2ccc(C)cc2)[C@@H](CO)O1	-2.72% (inactive)
CCNC(=O)C[C@@H]1CC[C@H](NC(=O)C2CCC2)[C@@H](CO)O1	0.933% (inactive)
C[C@@H]1CN([C@@H](C)CO)C(=O)Cc2cc(NC(=O)CCCCCC(=O)Nc3ccccc3N)ccc2O[C@H]1CN(C)Cc1ccc(Cl)c(Cl)c1	-3.74% (inactive)
Cc1noc(C)c1NC(=O)Nc1cccc2c1O[C@H](CN(C)S(C)(=O)=O)[C@H](C)CN([C@H](C)CO)C2=O	3.42% (inactive)
C=CCOc1nc2c(c(=O)n(C)c(=O)n2C)n1Cc1ccc(Cl)cc1Cl	-1.57% (inactive)
CN(C)CC(=O)Nc1ccc2c(c1)[C@H]1C[C@@H](CC(=O)NCc3ccc(Cl)cc3)O[C@@H](CO)[C@H]1O2	0.123% (inactive)
CO[C@@H]1CN(C)C(=O)c2cc(NC(=O)c3cnccn3)ccc2OC[C@@H](C)N(C(=O)C2CC2)C[C@@H]1C	9.9% (inactive)
C[C@H](O)C#Cc1ccc([C@@H]2[C@@H](CO)N3CCCCN(C(=O)c4ccc(F)cc4)C[C@H]23)cc1	8.06% (inactive)
CC(C)(C)[S@@](=O)N1Cc2cc(C(=O)N3CCCCC3)nc(-c3cccc(-c4cccc(C#N)c4)c3)c2[C@H]1CCO	0.956% (inactive)
C[C@@H]1CN([C@H](C)CO)C(=O)Cc2cc(NS(=O)(=O)c3ccc(F)cc3)ccc2O[C@@H]1CN(C)S(=O)(=O)c1ccc(F)cc1	4.14% (inactive)
CCCc1cn(CC[C@@H]2CC[C@@H](NC(=O)CCN3CCCCC3)[C@H](CO)O2)nn1	-2.51% (inactive)
CCC(CO)Oc1cc(NC(=O)c2cccc(F)c2)c2ncn(C(C)C)c2c1 (stereo not drawn)	20.8% (inactive) and 67.8% (active)
C[C@@H]1CN([C@H](C)CO)C(=O)Cc2cc(NC(=O)CCCCCC(=O)Nc3ccccc3N)ccc2O[C@H]1CN(C)S(=O)(=O)c1ccc(F)cc1	0.122% (inactive)
CCCNC(=O)Nc1ccc2c(c1)C(=O)N(C)C[C@@H](OC)[C@@H](C)CN(C)[C@@H](C)CO2	-0.7% (inactive)
O=C(C[C@@H]1CC[C@@H]2[C@H](COC[C@H](O)CN2S(=O)(=O)c2ccc(Oc3ccccc3)cc2)O1)NCCN1CCCCC1	9.19% (inactive)
C=CCn1c(SCc2cc(C(=O)OC)c(C)o2)nnc1-c1ccncc1	5.32% (inactive)

Structure (SMILES)	inhibition
COc1ccc(S(=O)(=O)N(C)C[C@@H]2OCCCC[C@H](C)Oc3ccc(NC(=O)Nc4ccccc4)cc3C(=O)N([C@H](C)CO)C[C@H]2C)cc1	-0.37% (inactive)
O=C(Cn1cc2c(n1)CCCCC2)NCCN1CCOCC1	1.9% (inactive)
Cc1c(OC(C)C(=O)NCC2CCC(C(=O)O)CC2)ccc2c1oc(=O)c1ccccc12 (stereo not drawn)	43.7% (active)
O=C(c1ccncc1)N1CC[C@@H]2[C@H]1c1cc(Br)ccc1N[C@@H]2CO	104% (active)
Cc1ccc(S(=O)(=O)Nc2cccc3c2O[C@@H](CN(C)S(=O)(=O)c2cccs2)[C@@H](C)CN([C@@H](C)CO)C3=O)cc1	1.64% (inactive)
C[C@@H]1CCCCO[C@H](CN(C)C)[C@@H](C)CN([C@H](C)CO)C(=O)c2cc(N(C)C)ccc2O1	-0.059% (inactive)
Cc1ccccc1S(=O)(=O)N(C)C[C@@H]1OCc2ccccc2-c2c(n(C)c3ccccc23)C(=O)N([C@H](C)CO)C[C@H]1C	-1.26% (inactive)
O=C(C[C@@H]1C[C@H]2c3cc(NC(=O)CC4CC4)ccc3O[C@H]2[C@@H](CO)O1)NCc1ccc2c(c1)OCO2	-1.7% (inactive)
CO[C@H]1CN(C)C(=O)c2ccc(NS(C)(=O)=O)cc2OC[C@@H](C)N(Cc2ccccc2)C[C@@H]1C	-2.35% (inactive)
O=C(NCC[C@@H]1CC[C@H](NS(=O)(=O)c2cccc(F)c2)[C@H](CO)O1)c1cnccn1	2.18% (inactive)
COc1ccc(-c2ccc3c(c2)[C@@H]2[C@@H](CCN2C(=O)Cc2ccccn2)[C@H](CO)N3C)cc1	-0.705% (inactive)
CC(C)Oc1ccc(CCc2n[nH]c(=S)n2Cc2ccccc2)cc1	0.782% (inactive)
CCC(=O)N1[C@H](C(=O)NCc2ccc(F)cc2)[C@@H](CO)[C@@H]2Cn3c(ccc(C4=CCCCC4)c3=O)[C@@H]21	-2.21% (inactive)
CCC(=O)Nc1ccc2c(c1)C(=O)N(C)C[C@H](OC)[C@H](C)CN(C(=O)C1CCC1)[C@@H](C)CO2	1.3% (inactive)
C[C@H]1CN([C@@H](C)CO)C(=O)CCCn2cc(nn2)CO[C@H]1CN(C)C(=O)Nc1cccc(C(F)(F)F)c1	-3.91% (inactive)
CCCN(C)C[C@@H]1Oc2ncc(C#CC3CC3)cc2C(=O)N([C@H](C)CO)C[C@H]1C	-2.63% (inactive)
COCCN(C[C@H]1[C@H](c2ccccc2)[C@@H](CO)N1C(C)=O)C(=O)c1cccnc1	4.64% (inactive)
CC(=O)N[C@@H]1C=C[C@H](CC(=O)NCC2CCCCC2)O[C@H]1CO	-0.006% (inactive)
CO[C@@H](CN(C)S(=O)(=O)c1ccccc1)[C@@H](C)CN(Cc1ccccc1Cl)[C@H](C)CO	-0.143% (inactive)
CN1[C@@H]2CN(C(=O)C3CCCCC3)c3ccccc3[C@@H]2[C@@H]1CO	5.87% (inactive)
COCC(=O)Nc1ccc2c(c1)OC[C@@H](C)N(Cc1ccccn1)C[C@H](C)[C@@H](OC)CN(C)C2=O	-0.629% (inactive)

Structure (SMILES)	inhibition
C[C@@H]1CN([C@@H](C)CO)C(=O)c2cc(NC(=O)CCCN(C)C)ccc2O[C@@H](C)CCCCO[C@H]1CN(C)C(=O)Nc1cccc2ccccc12	-0.656% (inactive)
Cc1cc(=O)oc2c(C)c(OC(C)C(=O)NC3CCN(Cc4ccccc4)CC3)ccc12 (stereo not drawn)	-3.72% (inactive)
O=C(c1ccccc1)N1CC[C@H]2[C@H](CO)Nc3ccc(-c4ccc(F)cc4)cc3[C@H]21	-4.36% (inactive)
CC(C)Oc1ccc(Cc2n[nH]c(=S)n2Cc2ccccc2)cc1Cl	0.831% (inactive)
COc1ccc(S(=O)(=O)N2C[C@@H](O)COC[C@H]3O[C@@H](CC(=O)NCCN4CCCCC4)CC[C@@H]32)cc1	-1.77% (inactive)
CCN1CCN(c2nc3c(c(=O)[nH]2)CCC3)CC1	-4.22% (inactive)
CN(C)CC(=O)N1CCCCN2[C@@H](CO)[C@H](c3ccc(-c4cccnc4)cc3)[C@@H]2C1	0.035% (inactive)
O=C(CC1CC1)N1[C@@H]2CN(S(=O)(=O)c3ccc(F)cc3)c3ccccc3[C@@H]2[C@@H]1CO	3.83% (inactive)
Cc1noc(C)c1NC(=O)N(C)C[C@H]1Oc2ccc(NC(=O)Nc3ccc(C(F)(F)F)cc3)cc2CC(=O)N([C@@H](C)CO)C[C@@H]1C	-2.44% (inactive)
CCC(=O)Nc1ccc2c(c1)C(=O)N(C)C[C@H](OC)[C@H](C)CN(C(=O)c1ccccn1)[C@@H](C)CO2	-2.41% (inactive)
CO[C@H](CN(C)S(=O)(=O)c1ccc(Cl)cc1)[C@@H](C)CN(Cc1ccccc1Cl)[C@H](C)CO	-0.783% (inactive)
CC(C)CC#Cc1ccc2c(c1)O[C@H](CN(C)C(=O)Cc1cccnc1)[C@H](C)CN([C@@H](C)CO)S2(=O)=O	5.43% (inactive)
C[C@@H]1CN([C@@H](C)CO)S(=O)(=O)c2ccc(-c3cncnc3)cc2O[C@@H]1CN(C)C(=O)C1CC1	-2.8% (inactive)
COc1ccc(S(=O)(=O)N(C)C[C@H]2Oc3c(NS(=O)(=O)c4ccc(F)cc4)cccc3C(=O)N([C@H](C)CO)C[C@H]2C)cc1	-2.2% (inactive)
C[C@H]1CN([C@@H](C)CO)C(=O)c2cc(C3=CCCC3)cnc2O[C@@H]1CN(C)Cc1cccnc1	4.42% (inactive)
COc1ccc2c3c(c(=O)oc2c1OCC(=O)C(C)(C)C)CCCC3	0.336% (inactive)
CCCN1[C@H](C(=O)NCC)[C@@H](CO)[C@@H]2Cn3c(ccc(C4=CCCC4)c3=O)[C@@H]21	-0.389% (inactive)
CCCNC(=O)N(C)C[C@H]1Oc2ncc(C#C[C@@H](C)O)cc2C(=O)N([C@@H](C)CO)C[C@@H]1C	-0.359% (inactive)
O=C(CSc1ncn[nH]1)Nc1ccnc2ccccc12	1.08% (inactive)
C[C@@H]1CN([C@@H](C)CO)C(=O)Cc2cc(NC(=O)C3CCCCC3)ccc2O[C@H]1CN(C)C(=O)Nc1ccccc1	0.073% (inactive)
C[C@H](CO)N1C[C@H](C)[C@@H](CN(C)S(=O)(=O)c2cn(C)cn2)Oc2c(NC(=O)C3CC3)cccc2C1=O	-1.33% (inactive)
